From PubChem BioAssay (EPA / NIEHS)
Values joined by “and” are separate entries in the source; they are usually repeats but may differ in a detail not shown here. Identical values can stand only once. Inconclusive results are not listed. Some structures have more than one record in an assay (separate samples or runs), and their calls can disagree. Active and inactive are the calls of the source. The calls were made as follows, unless noted: active = hit-call score of the fitted dose curve at least 0.9, where 1 is the maximum; inactive = score below 0.9.

Experiments:
[1] = UKN4_HCS_LUHMES_cell_viability: Viability Assessment in the University of Konstanz (UKN) Leist Lab Neurite Outgrowth Assay in human LUHMES cells (UKN4) (AID 2284232)
In short: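 Human dopaminergic-model LUHMES neurons were exposed to chemicals for 24 h after a 2-day differentiation. Viability was scored by imaging Hoechst H-33342 staining, with activity fitted in both directions relative to DMSO controls.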

[2] = UKN2_HCS_IMR90_cell_viability: Viability Assessment in the University of Konstanz (UKN) Leist Lab Neural Crest Cell Migration Assay in human induced IMR90 Pluripotent Stem Cells (UKN2) (AID 2284233);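 also: viability of neural crest cells differentiated from IMR90 iPSC measured by calcein-AM fluorescence imaging; cells exposed to compound for 24 h after a 24 h migration phase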
In short: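 Neural crest cells derived from IMR90 iPSC migrate into a stopper-free zone for 24 h in EGF/FGF medium, then are exposed to compound for 24 h. Viability assessed by calcein-AM and Hoechst staining with high-content imaging, fitted bidirectionally versus DMSO.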

[3] = TAMU_HCS_1.5hr_SingleDonor1434_Cytotoxicity: Cytotoxicity Assessment using High-content Screening (HCS) Fluorescent Imaging for the Texas A&M University (TAMU) 1.5-hr Human Induced Pluripotent Stem Cell (iPSC)-derived Cardiotoxicity Assay (AID 2284234; active = hit-call score of the fitted dose curve at least 0.9, where 1 is the maximum)
In short: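 Human iPSC-derived cardiomyocytes dosed at 0.2, 1, 10, 100 uM final (0.5% DMSO) for 90 min at 37 C. Hoechst 33342-stained nuclei counted by 10x high-content imaging; POD is EC10, a 10% drop in total cell count versus DMSO.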

[4] = CCTE_Mundy_HCI_Cortical_NOG_NeuronCount: CCTE's Neurite Outgrowth Assay in rat cortical cells for Neuron Count, Mundy Lab (AID 2284236; active = hit-call score of the fitted dose curve at least 0.9, where 1 is the maximum;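 also: neurons counted by imaging betaIII-tubulin and Hoechst stained cortical cells; cells exposed to compound for about 48 hours before fixation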)
In short: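 Read-out: neuron number by high-content imaging of betaIII-tubulin (Alexa Fluor-488) and Hoechst-labelled rat primary cortical cells.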

[5] = CCTE_Mundy_HCI_Cortical_NOG_BPCount: CCTE's Neurite Outgrowth Assay in rat cortical cells for Branch Point Count, Mundy Lab (AID 2284237);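 also: branch points counted about two days after chemical exposure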
In short: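 Measured 50.33 h after dosing, this morphology endpoint uses rat primary cortical cultures labelled for betaIII-tubulin. Branch points are quantified by high-content imaging, with DMSO as negative control and baseline.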

[6] = CCTE_Mundy_HCI_hNP1_Casp3_7: CCTE's Caspase-Glo 3/7 Assay in human neuroprogenitor cells for Apoptosis, Mundy Lab (AID 2284240)
In short: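 Luminescent caspase-3/7 readout, 26.5 h post-dose, in human neural progenitor cells from WA09 embryonic stem cells. Cells grew 40–44 h at 37 °C, 5% CO2 before chemical addition. Activity analysed as signal increase over DMSO baseline.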

[7] = CCTE_Mundy_HCI_hNP1_CellTiter: CCTE's Cell Titer-Glo 2 Assay in human neuroprogenitor cells for Viability, Mundy Lab (AID 2284241; active = hit-call score of the fitted dose curve at least 0.9, where 1 is the maximum;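 also: a hit is a drop in ATP luminescence versus DMSO meaning reduced viability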)
In short: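 Viability read as luminescent ATP content (CellTiter-Glo, 30 min room temperature) twenty-four hours after dosing, relative to DMSO. Cells: WA09-derived hNP1 neuroprogenitors on poly-L-ornithine/laminin, plated 40 to 44 hours before chemical.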

[8] = CCTE_Mundy_HCI_Cortical_Synap_Neur_Matur_NeuronCount: CCTE's Synaptogenesis and Neurite Maturation Assay in rat cortical cells for Neuron Count, Mundy Lab (AID 2284242; active = hit-call score of the fitted dose curve at least 0.9, where 1 is the maximum;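 as to AC50: neuron number from Hoechst nuclei and MAP2 staining by high-content imaging; hits reduce neuron count versus DMSO baseline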)
In short: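 Imaging-based neuron count in rat cortical cultures after chemical exposure from DIV 7 to DIV 12, with AraC added at DIV 5. Activity is fitted relative to DMSO.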

[9] = read-out: Interleukin 6 (IL6), IL6 (gene 3569); assay: BSK_BT_xIL6: BioMAP Diversity Plus: BT Assay for Interleukin 6 (IL6) Biomarker Activity (AID 2284228); conditions: primary human B cells with PBMC
In short: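 Secreted IL-6 in the primary human B cell plus PBMC system, measured by Luminex at 24 h post-chemical, DMSO as baseline. Alamar Blue viability: 75,000 cells/well, chemical 1 h before SEB/TSST-1 (20 ng/mL each), 90 h, then 6 h dye.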

[10] = read-out: Interleukin 17A (IL17A), IL17A (gene 3605); assay: BSK_BT_xIL17A: BioMAP Diversity Plus: BT Assay for Interleukin 17A (IL17A) Biomarker Activity (AID 2284229); conditions: primary human B cells with PBMC
In short: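 Luminex xMAP quantification of secreted IL-17A after 24 h chemical exposure of a primary human B cell/PBMC co-culture. Signal increases fitted relative to DMSO negative control.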

[11] = read-out: Tumor necrosis factor (Homo sapiens) (UniProt P01375); assay: BSK_BT_xTNFa: BioMAP Diversity Plus: BT Assay for Tumor necrosis factor alpha (TNF-alpha) Biomarker Activity (AID 2284230); conditions: primary human B cells with PBMC
In short: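 Compounds were added to a B cell plus PBMC co-culture, and after 24 h secreted TNF-alpha was quantified with Luminex xMAP technology, with responses fitted upward from the DMSO control.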

[12] = read-out: Vascular cell adhesion molecule 1 (VCAM1), VCAM1 (gene 7412); assay: BSK_MyoF_VCAM1: BioMAP Diversity Plus: MyoF Assay for Vascular cell adhesion molecule 1 (VCAM1) Biomarker Activity (AID 2284231); conditions: primary human lung fibroblasts
In short: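 ELISA readout of VCAM-1 on human lung fibroblast cultures 24 hours after dosing, analyzed for signal gain relative to DMSO. Overt cytotoxicity was checked by sulforhodamine B total-protein staining in parallel cultures.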

[13] = read-out: Collagen I, COL1A1 (gene 1277); assay: BSK_MyoF_CollagenI: BioMAP Diversity Plus: MyoF Assay for Collagen I Biomarker Activity (AID 2284238); conditions: primary human lung fibroblasts
In short: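 Collagen I levels measured by ELISA on human lung fibroblast cultures 24 h post-dosing, with curve fitting in the positive direction relative to DMSO; SRB staining of parallel wells marked cytotoxicity.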

[14] = read-out: Collagen III, COL3A1 (gene 1281); assay: BSK_MyoF_CollagenIII: BioMAP Diversity Plus: MyoF Assay for Collagen III Biomarker Activity (AID 2284239); conditions: primary human lung fibroblasts
In short: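 Collagen III biomarker quantified by ELISA in human lung fibroblast cultures 24 h after dosing. Activity fitted in the positive direction against DMSO as baseline.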

[15] = read-out: Interleukin 17F (IL17F), IL17F (gene 112744); assay: BSK_BT_xIL17F: BioMAP Diversity Plus: BT Assay for Interleukin 17F (IL17F) Biomarker Activity (AID 2284243); conditions: primary human B cells with PBMC
In short: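 Human B cells co-cultured with PBMC; secreted IL-17F quantified by LumineX xMAP 24 hours after chemical dosing. Activity fitted in the positive direction against DMSO negative control as baseline.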

[16] = read-out: Actin alpha 1 (ACTA1), ACTA1 (gene 58); assay: BSK_MyoF_ACTA1: BioMAP Diversity Plus: MyoF Assay for Actin alpha 1 (ACTA1) Biomarker Activity (AID 2284244); conditions: primary human lung fibroblasts
In short: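 Measured by ELISA: alpha-smooth muscle actin in human primary lung fibroblasts 24 h after dosing, with DMSO as baseline and upward signal change as the fitted direction.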

[17] = read-out: Interleukin 2 (IL2), IL2 (gene 3558); assay: BSK_BT_xIL2: BioMAP Diversity Plus: BT Assay for Interleukin 2 (IL2) Biomarker Activity (AID 2284245); conditions: primary human B cells with PBMC
In short: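 Secreted interleukin-2 from human B cell/PBMC co-cultures, measured 24 h post-dosing by Luminex multiplex immunoassay. Upward-direction curve fitting against DMSO baseline.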

[18] = read-out: Basic fibroblast growth factor (bFGF), FGF2 (gene 2247); assay: BSK_MyoF_bFGF: BioMAP Diversity Plus: MyoF Assay for Basic fibroblast growth factor (bFGF) Biomarker Activity (AID 2284246); conditions: primary human lung fibroblasts
In short: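 In this multiplexed cell system, lung fibroblasts (human primary) receive test chemical for 24 h before ELISA detection of bFGF; DMSO defines baseline and the analysis direction is positive.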

[19] = read-out: Collagen IV, COL4A1 (gene 1282); assay: BSK_MyoF_CollagenIV: BioMAP Diversity Plus: MyoF Assay for Collagen IV Biomarker Activity (AID 2284247); conditions: primary human lung fibroblasts
In short: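 Activity is scored as a signal increase over DMSO in an ELISA for Collagen IV, measured on human lung fibroblasts at 24 h after chemical treatment. Cytotoxicity is checked in parallel cultures by sulforhodamine B total-protein staining.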

[20] = TAMU_PeakParms_SingleDonor1434_QT: Texas A&M University (TAMU) 1.5-hr Human Induced Pluripotent Stem Cell (iPSC)-derived Cardiomyocytes Calcium (Ca+2) Flux Assay for Cardiotoxicity: QT (decay-rise ratio) (AID 2284235; active = hit-call score of the fitted dose curve at least 0.9, where 1 is the maximum)
In short: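 iPSC-derived cardiomyocytes (single donor 1434) dosed at 0.2, 1, 10, 100 uM final in 0.5% DMSO, 90 min at 37C. Ca2+ flux fluorescence decay/rise ratio; EC05 (5% increase versus DMSO) as POD, excluding beat-arrest and severe-notch data.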

Sequence of Tumor necrosis factor (Homo sapiens) (P01375 whole entry, looked up): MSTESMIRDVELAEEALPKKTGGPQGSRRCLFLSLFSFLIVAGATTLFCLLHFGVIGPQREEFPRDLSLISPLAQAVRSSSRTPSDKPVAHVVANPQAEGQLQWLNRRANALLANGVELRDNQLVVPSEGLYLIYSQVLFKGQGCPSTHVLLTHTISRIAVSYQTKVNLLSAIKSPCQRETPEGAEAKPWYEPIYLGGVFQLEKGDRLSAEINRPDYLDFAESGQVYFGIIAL

CCOP(=S)(OCC)Oc1nc(Cl)c(Cl)cc1Cl
AC50 [1]: 231 µM (active)
outcome [2]: inactive
outcome [3]: inactive
AC50 [4]: 9.92 µM (active) and 75.5 µM (active)
AC50 [5]: 29.8 µM (active)
AC50 [6]: 7.91 µM (active) and 89.6 µM (active)
AC50 [7]: 35.5 µM (active)
AC50 [8]: 82.7 µM (active) and 26.6 µM (active)

COC(=O)c1sccc1S(=O)(=O)NC(=O)Nc1nc(C)nc(OC)n1
outcome [9]: inactive
outcome [10]: inactive
outcome [11]: inactive
outcome [12]: inactive
outcome [13]: inactive
outcome [14]: inactive
outcome [15]: inactive
outcome [16]: inactive
outcome [17]: inactive
outcome [18]: inactive
outcome [19]: inactive

C=C(C)C(=O)[O][Sn]([CH2]CCC)([CH2]CCC)[CH2]CCC
AC50 [1]: 0.181 µM (active)
AC50 [2]: 0.272 µM (active)
AC50 [4]: 82.6 nM (active)
AC50 [5]: 0.0846 µM (active)
AC50 [6]: 2.77 µM (active)
AC50 [7]: 0.335 µM (active)
AC50 [8]: 54.7 nM (active)

O=Cc1cccc(Oc2ccccc2)c1
AC50 [9]: 5.07 µM (active)
outcome [10]: inactive
outcome [11]: inactive
outcome [12]: inactive
outcome [13]: inactive
outcome [14]: inactive
outcome [15]: inactive
outcome [16]: inactive
outcome [17]: inactive
outcome [18]: inactive
outcome [19]: inactive

COP(=S)(OC)Oc1cc(Cl)c(Cl)cc1Cl
outcome [9]: inactive
outcome [10]: inactive
outcome [11]: inactive
AC50 [12]: 31.1 µM (active)
outcome [13]: inactive
outcome [14]: inactive
outcome [15]: inactive
AC50 [16]: 31.9 µM (active)
outcome [17]: inactive
outcome [18]: inactive
outcome [19]: inactive

CC(C)c1ccc(CO)cc1
outcome [9]: inactive
outcome [10]: inactive
outcome [11]: inactive
outcome [12]: inactive
outcome [13]: inactive
outcome [14]: inactive
outcome [15]: inactive
outcome [16]: inactive
outcome [17]: inactive
outcome [18]: inactive
outcome [19]: inactive

Oc1ccc(-c2ccccc2)cc1
outcome [9]: inactive
outcome [10]: inactive
outcome [11]: inactive
outcome [12]: inactive
outcome [13]: inactive
AC50 [14]: 0.414 µM (active)
outcome [15]: inactive
outcome [16]: inactive
outcome [17]: inactive
outcome [18]: inactive
outcome [19]: inactive

CCNc1nc(NC(C)(C)C)nc(SC)n1
outcome [9]: inactive
outcome [10]: inactive
AC50 [11]: 20 µM (active)
AC50 [12]: 20 µM (active)
outcome [13]: inactive
outcome [14]: inactive
AC50 [15]: 20 µM (active)
outcome [16]: inactive
outcome [17]: inactive
outcome [18]: inactive
outcome [19]: inactive

NC(=S)Nc1ccccc1
outcome [9]: inactive
outcome [10]: inactive
outcome [11]: inactive
outcome [12]: inactive
outcome [13]: inactive
outcome [14]: inactive
outcome [15]: inactive
outcome [16]: inactive
outcome [17]: inactive
outcome [18]: inactive
outcome [19]: inactive

COP(=O)(OC)O/C(=C\Cl)c1cc(Cl)c(Cl)cc1Cl
outcome [2]: inactive
AC50 [4]: 51500 nM (active)
outcome [4]: inactive
AC50 [5]: 31.1 µM (active) and 23 µM (active)
AC50 [6]: 12.4 µM (active) and 70.3 µM (active)
AC50 [7]: 23.3 µM (active) and 89 µM (active)
AC50 [8]: 51500 nM (active)
outcome [8]: inactive

COP(=S)(OC)Oc1ccc(Sc2ccc(OP(=S)(OC)OC)cc2)cc1
outcome [9]: inactive
outcome [10]: inactive
outcome [11]: inactive
outcome [12]: inactive
AC50 [13]: 28.7 µM (active)
AC50 [14]: 28.6 µM (active)
outcome [15]: inactive
AC50 [16]: 27.4 µM (active)
outcome [17]: inactive
outcome [18]: inactive
outcome [19]: inactive

Oc1cccc2cccnc12
outcome [3]: inactive
outcome [20]: inactive
